Data: PubChem BioAssay (NCI)
Where “and” joins values, the source holds several entries; their conditions need not be identical. Identical values can stand only once. About 83,000 compounds went through this panel and 20% of them were active in at least one assay; those are over-represented in the sample as a whole.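 Compound tested at a single concentration for 48 hours in 96-well plates; a percent growth value below 10 was scored as active.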 A number with no mark means an inactive call. Calls of active or inactive are those of the source.

Each compound was assayed on HL-60(TB) leukemia (assay: NCI-60 one-dose screen, 48 h (100 = growth as untreated, 0 = no growth, -100 = all killed)). Conditions: 10 µM unless noted.

Row | Structure (SMILES) | growth
1 | CCOC(=O)C(=O)/C(=C\c1ccc(Cl)cc1)C(=O)N1C(=S)NC(=O)C1CC(C)C (stereo unspecified) | 111%
2 | CCCCc1nc2c(N)nc3ccccc3c2n1Cc1cccc(CN)c1 | 11.9%
3 | Nc1ncc(-c2ccc3ncnc(NCc4ccccc4)c3c2)cn1 | 44.1%
4 | CCOC(=O)c1c(Nc2ccccc2)nn2c(N)c(C#N)c(-c3ccc(F)cc3)nc12 | 72.6%
5 | O=C(/C=C/c1ccc(F)cc1)Nc1cccc2cccnc12 | 93.7%
6 | N=c1c2cc(-c3ccccc3)oc2ncn1/N=C/c1ccc(Br)cc1 | 109%
7 | COc1ccc(-c2nc3cccc(O)c3c(=O)n2Cc2ccccc2)cc1COc1ccc(NC(C)=O)cc1 | 45.4% [3 µM]
8 | CN(C)c1ccc(/C=N/Nc2nc(N/N=C/c3ccc(N(C)C)cc3)nc(N3CCOCC3)n2)cc1 | 96.7%
9 | COc1cc(-c2noc(C[C@@H](NC(=O)OCc3ccccc3)C(C)C)n2)cc(OC)c1OC | 100%
10 | CCc1ccc(SC2c3ccc(N(CC)CC)cc3Oc3nc(N)c(C#N)c(N)c32)cc1 (stereo unspecified) | -12.5% (active)
11 | Cc1ccc(-c2cc3nc(C(Cl)Cl)nc(C)n3n2)cc1 | 107%
12 | COc1cc(-c2nc(-c3ccccc3)[nH]c2-c2ccnc(NCCCNS(=O)(=O)c3ccc(C(F)(F)F)cc3)n2)ccc1Cl | 13.9% and 37.8%
13 | CN1CC[C@@H]2[C@@]3(C)CC[C@H](O)C(C)(C)[C@@H]3CC[C@@]2(C)[C@]2(C)CC[C@@]3(CO)CCC(C)(C)C[C@@H]3C12 (stereo partly specified) | 79.6%
14 | N/C(=N\c1nc2ccc([N+](=O)[O-])cc2s1)C(Cl)(Cl)Cl | 20.7%
15 | CN1CCN(Cc2ccc(NC(=O)c3cncc(C#Cc4cnc5ccc(OCC6COC6)nn45)c3)cc2C(F)(F)F)CC1 | -42.8% (active)
16 | O=C1[C@H]2Cc3c([nH]c4ccccc34)[C@H](c3ccc(Cl)cc3)N2C(=O)CN1C1CCN(Cc2c(Cl)cccc2Cl)CC1 | 62.1%
17 | C/C=C/[C@@H]1C=C[C@@H]2C[C@H](C)CC[C@H]2[C@]1(C)/C(O)=C1/C(=O)[C@H](CO)N(C)C1=O | 62.7%
18 | CN(C)c1ccc(/C=C2\Cc3c(F)ccc(Br)c3C2=O)cc1 | 79.6%

Row | Structure (SMILES) | growth
19 | OC1CCN(CCCOc2c3ccc(Cl)cc3nc3c2oc2ccc(Cl)cc23)CC1 | 22.4%
20 | CN1CCN(Cc2ccc(NC(=O)c3cncc(C#Cc4cnc5ccc(N)nn45)c3)cc2C(F)(F)F)CC1 | 2.82% (active)
21 | O=C(/C=C/c1cc(Cl)ccc1Cl)Nc1ncc(Cc2ccc(Cl)cc2)s1 | -7.21% (active)
22 | CNC(=O)Nc1ccc(Nc2cc(-c3ccc(-n4cccn4)cc3)[nH]n2)c(C)c1 | 92.7%
23 | COc1cc(/C=N/Nc2ccnc3cc(Cl)ccc23)cc(OC)c1O | -44.6% (active)
24 | COc1cc2c(cc1OC)C(Sc1ccc(C)cc1)c1c(nc(N)c(C#N)c1N)O2 (stereo unspecified) | -19% (active)
25 | NS(=O)(=O)c1ccc(-n2cc(CC=O)nn2)cc1 | 105%
26 | CC(Nc1c(C#N)cnc2ccc(-c3cnc(N)nc3)cc12)c1ccccc1 (stereo unspecified) | 20.1%
27 | COC(=O)CCCNCCCn1ccc2cc(NCc3cccc(-c4ccccc4)c3C)ccc21 | 16.7%
28 | Clc1ccc(N/N=c2/oc3ccccc3cc2-c2cc3ccccc3[nH]2)cc1 | 88.7%
29 | CC(=O)Nc1ccccc1-c1nc2ccccc2s1 | 99.5%
30 | N#Cc1cccc(/C(N)=N/C(N)=N/c2nc3ccccc3s2)c1 | 4.28% (active)
31 | O=C(Nc1cccc(C(F)(F)F)c1)N1CCN(c2cc(-c3cn(-c4ccccc4)nc3-c3cccc(O)c3)ccn2)CC1 | 20.9%
32 | CNC(=O)c1cc(N2CCc3cc(NC(=O)Nc4ccc(Cl)c(C(F)(F)F)c4)ccc32)ccn1 | 50.3%
33 | O=C(NCCNc1cc(-c2cn(-c3ccccc3)nc2-c2cccc(O)c2)ccn1)Nc1ccc(Cl)c(C(F)(F)F)c1 | 84.2%
34 | O=C(NNc1nc2cc(F)c(F)cc2n2cccc12)c1ncccn1 | 2.19% (active)
35 | O=c1[nH]c2ccc(Cl)cc2cc1CSc1ccccc1Nc1nccc(-c2ccc(Cl)cc2)n1 | 78.5%
36 | O=C(CCCCCCNC(=O)C(O)(O)C(F)(F)F)Nc1ccc(Br)cc1 | 10.4%
